# Measured values taken from PubChem BioAssay AID2732 (Emory University Molecular Libraries Screening Center, 2010).
# The whole screen tested about 220,000 compounds, of which about 8,200 (3.7%) were called active. Only a selection was taken, and actives are over-represented in it overall. Unmarked numbers belong to inactive results.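 The calls were made as follows: active = compounds that reduced the stress-induced luciferase reporter signal by more than about 70% of percent inhibition (limit read from the data); inactive = the rest.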
# Experiment: inhibitors of CHOP promoter induction, primary screen, cell-based, unfolded protein response, luciferase reporter (AID 2732);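 also: 0% = tunicamycin plus vehicle and 100% = wells without tunicamycin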
# Details: CHO-K1 CHOP-promoter luciferase, tunicamycin-induced, 15-18 h; at 10 µM; active compounds read high
row,SMILES,inhibition
1,C=CCOc1nc2c(c(=O)n(C)c(=O)n2C)n1Cc1ccc(Cl)cc1Cl,93.2% (active)
2,COc1ccc(/C=N/NC(=O)Cn2cc(C(F)(F)F)ccc2=O)cc1,-10.7%
3,CSCC[C@H](NC(=O)OC(C)(C)C)C(=O)N/N=C/c1cc2ccc(C)cc2nc1Cl,73.9% (active)
4,OC(CNCC1CCCO1)Cn1c2ccc(Br)cc2c2cc(Br)ccc21 (configuration not stated),108% (active)
5,CC(C)S(=O)(=O)c1csc(NC(=O)Nc2ccc(Cl)cc2)c1Cl,-24.8%
6,CC(C)c1nc(SCC(=O)NC(=O)NC(C)(C)C)n[nH]1,18.7%
7,CC(C)Oc1ccc(CCC(=O)NNC(=S)NCc2ccccc2)cc1,6.72%
8,Cc1c(C)c(C)c2[nH]c(=S)[nH]c2c1C,20.2%
9,Cc1cc(C)c(C)c(S(=O)(=O)N[C@@H](C)C(=O)OC(C)C(=O)NC(N)=O)c1C (some centres not stated),-9.66%
10,COc1ccccc1/C=C/C=N/NC(=O)CN1CCN(Cc2ccccc2)CC1,24.4%
11,Cc1nc2c(ncn2-c2ccccc2)c(=O)n1NC(=O)CN1CCCC1,9.81%
12,COCCn1nnnc1C(c1ccccc1Cl)N1CCN(c2ccccc2OC)CC1 (configuration not stated),81.6% (active)
13,S=c1[nH]nc(-c2cccnc2)n1/N=C/C(Cl)=C\c1ccccc1,-39.3%
14,O=C(Nc1ccccc1C(=O)N1CCOCC1)c1ccc(CSc2ccccc2)cc1,-8.2%
15,CCC1=C/C(=C\c2ccc3c(c2)OCO3)C(=O)S1,47.3%
16,CCOc1ccc2nc(/N=C/c3nc(-c4ccccc4)oc3O)sc2c1,73.9% (active)
17,Cc1ccc(Oc2ccc(N)cc2)cc1,37.7%
18,COc1ccc(C(=O)Nc2ccc(CN3CCOCC3)cc2)cc1,-29.9%
19,Cn1cc(S(=O)(=O)NC(c2ccccc2)c2ccccc2)c(=O)n(C)c1=O,9.19%
20,Cc1noc(C)c1S(=O)(=O)N1CCCC(C(=O)Nc2nccs2)C1 (configuration not stated),11.8%
21,Cc1cccc(N(C)C(=O)c2cc3c(=O)[nH]c4ccc(C)cc4c3s2)c1,80.4% (active)

row,SMILES,inhibition
1,O=c1[nH]c(SCc2cccc(F)c2)nc2ccccc12,8.81%
2,CC(CNS(=O)(=O)c1ccc(Br)cc1)CN(C)C (configuration not stated),1.82%
3,CSc1nc(-c2ccco2)nn1C(=O)CCc1ccccc1,37.2%
4,CCOC(=O)C(C)Sc1nc2ccccc2c(=O)n1CC1CCCCC1 (configuration not stated),99.3% (active)
5,O=C(NCC1CCCO1)c1ccccc1-c1nc(-c2ccccc2Cl)no1 (configuration not stated),-0.61%
6,CSC1=N/C(=C\c2ccc3c(c2)OCO3)C(=O)S1,79.4% (active)
7,O=C(Nc1ccccc1)Nc1ccc(C(F)(F)F)cn1,-1.82%
8,Cn1nc(C(F)(F)F)cc1C(=O)O,13.6%
9,COc1ccc(-c2cc(C(F)(F)F)nc(S(C)(=O)=O)n2)cc1OC,109% (active)
10,Cc1cc(C(=O)N2CCC(C(=O)O)CC2)c(C(F)(F)F)o1,1.47%
11,CC(C)C(c1nnnn1Cc1ccccc1)N1CCC(C(N)=O)CC1 (configuration not stated),76.1% (active)
12,COc1ccc(CCN2C(=O)CC(N3CCC(C(N)=O)CC3)C2=O)cc1OC (configuration not stated),-9.45%
13,O=S(=O)(Nc1n[nH]c(C(F)(F)F)n1)c1ccccc1,11.6%
14,Cc1cnc(NC(=O)CSc2c(Cl)cccc2Cl)s1,74.4% (active)
15,O=C(Cc1ccccc1)NNC1CC(=O)N(c2ccc(Br)cc2)C1=O (configuration not stated),17%
16,Nc1ccc(Oc2ccc(Cl)cc2)cc1,33.6%
17,CN1CCN(c2ccc(CNS(=O)(=O)c3cccc(F)c3)cc2)CC1,9.01%
18,C/C(=N\NC(=O)CC(C)C)c1c(C(F)(F)F)[nH]n(-c2nc3ccccc3s2)c1=O,-21.3%
19,CCOc1c(Cl)cc(/C=N/O)cc1OC,10.4%
20,CCOC(=O)/C=C/CN(C(=O)OC(C)(C)C)S(=O)(=O)N1CC=CC1,0.06%
21,Cc1cccc(OCc2nnc(SCc3nc4cc(C(F)(F)F)ccc4c(=O)[nH]3)o2)c1,104% (active)

row,SMILES,inhibition
1,N/C(=N\OC(=O)Nc1ccccc1)c1ccno1,-5.09%
2,COCCN1C2=C(COC(C)(C)C2)C(=S)NC1c1ccccc1 (configuration not stated),12.9%
3,NNC(=O)c1ccc(COCC(F)(F)C(F)F)cc1,-2.57%
4,COc1ccc(-c2noc(-c3cccc(OC)c3OC)n2)cc1OC,19%
5,CCCN1CNC(=S)N(CCc2ccccc2)C1,1.62%
6,NCC(=O)c1cccc2ccc[n+]([O-])c12,-8.9%
7,O=C(Nc1ccccc1)OCc1cc(-c2ccc(Cl)cc2)on1,-15.4%
8,COC(=O)c1ccccc1OCC(=O)N1CCN(c2ccc(Cl)cc2)CC1,22.2%
9,O=C(Cn1cnc2cc([N+](=O)[O-])ccc2c1=O)NC(=O)NCc1ccccc1,-6.05%
10,CCN(CCNC(=O)C1=C(C)C(=O)OC12CCC(C)CC2)c1ccccc1 (configuration not stated),23.7%
11,O=C(NCc1ccccc1Cl)NC(=O)c1csc([N+](=O)[O-])c1,-5.11%
12,CCc1ccc2nc(Nc3ncc(C(C)=O)c(C)n3)nc(C)c2c1,1.13%
13,C/C(=N/NC(=O)CC(=O)N/N=C(\C)c1ccc([N+](=O)[O-])cc1)c1ccc([N+](=O)[O-])cc1,-0.51%
14,Cc1ccsc1C(=O)OCC(=O)c1cc2ccccc2o1,67.4%
15,Cc1cc(C)cc(OCc2nnc(SCC(=O)OC3CCCCC3)o2)c1,25.7%
16,CSc1n[nH]c(=S)n1N,0.04%
17,CCOC(=O)C1(S(=O)(=O)c2ccccc2)CCN(Cc2ccccc2)CC1,-6.62%
18,Cc1ccc(-c2nc3ccccc3[nH]c2=O)cc1,-30.2%
19,CC(C)Cc1nc(Nc2ccc(S(=O)(=O)N3CCCC3)cc2)c2nnn(Cc3ccccc3)c2n1,27.2%
20,C=CCn1c(SCn2nnc3ccccc3c2=O)nnc1-c1ccc(Cl)cc1,17.8%
